We go through 26 targets from the supplement of paper PMC10849652.

About 8,800 targets were measured; listed, in parts, are those with a hit and a random draw of the rest. About 0.5% of all pairs of compound and target were hits. Unmarked numbers belong to inactive results.

What all share (assay): log2 fold change, soluble protein after heating vs DMSO (PISA); higher = thermal stabilisation; K562 lysate, 10 uM; active = over 0.2 and 3.5 SD of the protein, either way, in both replicates (recomputed)
Compound in experiment [1]: C1=CC=C(C=C1)[C@H](COC2=CC3=C(C=C2)NC(=O)N3)NC(=O)C4=CC=CN(C4=O)CC5=CC(=C(C=C5)F)F
In short, it runs like this:
(§1)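 Soluble protein was defined as the supernatant remaining after 21,000xg for 90 min, following pooling of heated aliquots and adjustment to 0.5% NP-40 at 4°C. Before that, crude K562 extract at 1 mg/mL protein in PBS pH 7.4 with 1 mM MgCl2 was treated with 10 μM compound for 30 min and heated for 3 min across 48°C-58°C. Quantification used TMTpro 16plex LC-MS/MS with channel sums equalised, and values are log-two fold changes in thermal stability relative to solvent controls from duplicates.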

Compound in experiment [2]: CC1=C(SC2=C1C(=N[C@H](C3=NN=C(N32)C)CC(=O)N)C4=CC=C(C=C4)Cl)C
In short, it runs like this:
as §1

Compound in experiment [3]: CC1=C2C(=CC=C1)N=C(N(C2=O)C3=CC=CC=C3C)CN4C=NC5=C(N=CN=C54)N
In short, it runs like this: as §1

Compound in experiment [4]: Cc1sc2c(c1C)C(c1ccc(Cl)cc1)=N[C@@H](CC(=O)OC(C)(C)C)c1nnc(C)n1-2
In short, it runs like this: as §1

Compound in experiment [5]: c1ccc([C@@H]2C[C@H]2NC2CCNCC2)cc1
In short, it runs like this:
as §1

Chain of UniProt Q8NFF5 (Q8NFF5 whole entry, looked up): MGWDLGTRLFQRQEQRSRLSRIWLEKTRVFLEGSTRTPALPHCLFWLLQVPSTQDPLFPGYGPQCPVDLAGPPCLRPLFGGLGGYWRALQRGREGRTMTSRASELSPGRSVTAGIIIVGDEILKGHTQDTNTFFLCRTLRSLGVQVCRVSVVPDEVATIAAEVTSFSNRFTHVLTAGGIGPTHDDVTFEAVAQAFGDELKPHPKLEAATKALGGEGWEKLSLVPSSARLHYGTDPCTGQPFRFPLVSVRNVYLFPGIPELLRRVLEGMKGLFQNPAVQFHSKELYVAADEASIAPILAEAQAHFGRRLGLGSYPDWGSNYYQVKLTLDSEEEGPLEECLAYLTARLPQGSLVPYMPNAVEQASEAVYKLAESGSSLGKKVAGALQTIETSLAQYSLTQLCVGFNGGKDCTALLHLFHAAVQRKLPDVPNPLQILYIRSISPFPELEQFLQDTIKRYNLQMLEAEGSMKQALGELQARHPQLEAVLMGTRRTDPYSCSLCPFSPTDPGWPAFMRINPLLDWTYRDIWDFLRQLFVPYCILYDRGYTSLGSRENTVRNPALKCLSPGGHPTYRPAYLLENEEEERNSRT
Chain of UniProt O75616 (O75616 whole entry, looked up): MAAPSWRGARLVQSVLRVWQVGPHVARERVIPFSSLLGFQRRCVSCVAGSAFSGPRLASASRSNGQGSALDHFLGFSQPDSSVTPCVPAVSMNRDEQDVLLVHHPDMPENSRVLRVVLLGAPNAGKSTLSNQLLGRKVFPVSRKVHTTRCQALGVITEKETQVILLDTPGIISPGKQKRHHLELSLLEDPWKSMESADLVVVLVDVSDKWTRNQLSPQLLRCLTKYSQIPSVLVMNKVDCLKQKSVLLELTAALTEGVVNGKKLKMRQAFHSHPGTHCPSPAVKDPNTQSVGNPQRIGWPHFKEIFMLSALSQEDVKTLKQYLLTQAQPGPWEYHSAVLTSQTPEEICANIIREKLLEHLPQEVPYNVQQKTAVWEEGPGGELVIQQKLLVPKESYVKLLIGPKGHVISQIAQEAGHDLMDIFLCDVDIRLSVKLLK
Chain of UniProt Q9NYY8 (Q9NYY8 whole entry, looked up): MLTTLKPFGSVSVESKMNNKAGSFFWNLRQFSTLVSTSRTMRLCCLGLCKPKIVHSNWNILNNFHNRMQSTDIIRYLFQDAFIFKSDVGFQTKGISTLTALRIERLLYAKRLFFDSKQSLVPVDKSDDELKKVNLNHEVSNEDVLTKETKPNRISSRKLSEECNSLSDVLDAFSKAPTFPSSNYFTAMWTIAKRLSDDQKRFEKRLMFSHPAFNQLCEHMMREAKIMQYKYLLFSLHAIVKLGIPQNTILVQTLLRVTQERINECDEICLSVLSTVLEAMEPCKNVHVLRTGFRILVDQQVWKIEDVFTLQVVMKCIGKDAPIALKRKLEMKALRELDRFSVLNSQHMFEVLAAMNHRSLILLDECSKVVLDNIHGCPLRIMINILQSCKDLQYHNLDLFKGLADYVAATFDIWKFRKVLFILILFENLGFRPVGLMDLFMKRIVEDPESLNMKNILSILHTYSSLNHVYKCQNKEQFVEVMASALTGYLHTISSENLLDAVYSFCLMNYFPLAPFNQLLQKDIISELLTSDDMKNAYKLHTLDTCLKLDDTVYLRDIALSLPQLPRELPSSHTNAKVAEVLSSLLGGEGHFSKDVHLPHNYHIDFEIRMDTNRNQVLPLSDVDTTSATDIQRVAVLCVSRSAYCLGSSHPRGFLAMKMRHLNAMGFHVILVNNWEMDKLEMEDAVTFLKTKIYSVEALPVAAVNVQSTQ
Chain of UniProt Q9NZJ0 (Q9NZJ0 whole entry, looked up): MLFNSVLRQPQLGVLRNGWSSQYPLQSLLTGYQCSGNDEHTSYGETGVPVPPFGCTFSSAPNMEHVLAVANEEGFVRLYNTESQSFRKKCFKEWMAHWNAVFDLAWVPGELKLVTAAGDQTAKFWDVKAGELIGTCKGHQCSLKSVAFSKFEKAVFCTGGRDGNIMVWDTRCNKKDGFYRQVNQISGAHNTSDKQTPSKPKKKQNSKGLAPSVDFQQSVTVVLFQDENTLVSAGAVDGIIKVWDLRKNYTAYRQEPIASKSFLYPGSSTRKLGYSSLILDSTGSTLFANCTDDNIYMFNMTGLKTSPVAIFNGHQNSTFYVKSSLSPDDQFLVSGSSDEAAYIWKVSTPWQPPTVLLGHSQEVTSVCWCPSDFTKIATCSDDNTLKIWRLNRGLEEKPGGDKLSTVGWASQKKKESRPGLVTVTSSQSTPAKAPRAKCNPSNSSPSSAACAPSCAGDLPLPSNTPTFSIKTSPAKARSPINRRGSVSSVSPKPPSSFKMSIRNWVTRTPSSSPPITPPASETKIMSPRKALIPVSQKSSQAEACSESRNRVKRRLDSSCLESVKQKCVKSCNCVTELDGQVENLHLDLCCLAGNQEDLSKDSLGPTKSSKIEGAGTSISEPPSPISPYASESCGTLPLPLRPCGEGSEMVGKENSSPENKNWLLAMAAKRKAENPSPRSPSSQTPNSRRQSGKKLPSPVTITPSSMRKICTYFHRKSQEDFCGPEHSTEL
Chain of UniProt P57678 (P57678 whole entry, looked up): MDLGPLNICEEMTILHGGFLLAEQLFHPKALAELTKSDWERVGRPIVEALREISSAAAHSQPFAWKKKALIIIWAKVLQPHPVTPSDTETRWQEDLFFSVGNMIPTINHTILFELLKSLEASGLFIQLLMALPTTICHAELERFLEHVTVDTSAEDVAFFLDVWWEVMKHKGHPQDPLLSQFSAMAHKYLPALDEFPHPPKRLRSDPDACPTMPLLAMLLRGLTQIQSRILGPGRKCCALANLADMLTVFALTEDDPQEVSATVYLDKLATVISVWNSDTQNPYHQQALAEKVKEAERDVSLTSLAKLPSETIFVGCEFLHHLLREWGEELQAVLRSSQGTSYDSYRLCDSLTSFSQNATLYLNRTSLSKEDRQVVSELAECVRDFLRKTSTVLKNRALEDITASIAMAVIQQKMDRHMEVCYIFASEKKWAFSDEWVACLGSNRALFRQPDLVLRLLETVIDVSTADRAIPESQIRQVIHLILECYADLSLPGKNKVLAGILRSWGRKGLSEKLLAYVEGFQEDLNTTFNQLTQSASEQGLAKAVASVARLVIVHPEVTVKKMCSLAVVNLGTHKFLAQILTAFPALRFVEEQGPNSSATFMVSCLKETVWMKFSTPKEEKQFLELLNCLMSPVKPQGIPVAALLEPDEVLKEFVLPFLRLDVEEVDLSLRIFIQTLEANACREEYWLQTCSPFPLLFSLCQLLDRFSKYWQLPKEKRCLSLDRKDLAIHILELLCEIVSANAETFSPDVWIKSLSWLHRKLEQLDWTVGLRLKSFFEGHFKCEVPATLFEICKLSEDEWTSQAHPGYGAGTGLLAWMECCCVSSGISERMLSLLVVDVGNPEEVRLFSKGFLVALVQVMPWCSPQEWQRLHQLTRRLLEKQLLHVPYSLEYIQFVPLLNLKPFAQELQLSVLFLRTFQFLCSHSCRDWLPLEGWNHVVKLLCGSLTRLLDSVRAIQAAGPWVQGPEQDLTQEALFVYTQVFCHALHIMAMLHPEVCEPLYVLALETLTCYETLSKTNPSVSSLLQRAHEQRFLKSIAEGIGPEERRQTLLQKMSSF
Chain of UniProt Q9NX74 (Q9NX74 whole entry, looked up): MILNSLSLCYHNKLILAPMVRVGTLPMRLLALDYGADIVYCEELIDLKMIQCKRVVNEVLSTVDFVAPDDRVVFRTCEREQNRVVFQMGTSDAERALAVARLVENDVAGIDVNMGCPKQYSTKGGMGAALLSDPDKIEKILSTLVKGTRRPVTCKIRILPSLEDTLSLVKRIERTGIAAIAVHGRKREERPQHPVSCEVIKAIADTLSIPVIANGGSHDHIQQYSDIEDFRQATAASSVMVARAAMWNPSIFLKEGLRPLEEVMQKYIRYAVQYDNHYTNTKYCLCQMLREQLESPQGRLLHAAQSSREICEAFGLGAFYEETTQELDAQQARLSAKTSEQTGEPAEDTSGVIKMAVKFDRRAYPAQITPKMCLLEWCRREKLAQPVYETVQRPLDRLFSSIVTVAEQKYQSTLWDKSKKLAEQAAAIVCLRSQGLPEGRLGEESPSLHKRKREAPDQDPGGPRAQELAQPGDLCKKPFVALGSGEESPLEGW
Chain of UniProt Q13347 (Q13347 whole entry, looked up): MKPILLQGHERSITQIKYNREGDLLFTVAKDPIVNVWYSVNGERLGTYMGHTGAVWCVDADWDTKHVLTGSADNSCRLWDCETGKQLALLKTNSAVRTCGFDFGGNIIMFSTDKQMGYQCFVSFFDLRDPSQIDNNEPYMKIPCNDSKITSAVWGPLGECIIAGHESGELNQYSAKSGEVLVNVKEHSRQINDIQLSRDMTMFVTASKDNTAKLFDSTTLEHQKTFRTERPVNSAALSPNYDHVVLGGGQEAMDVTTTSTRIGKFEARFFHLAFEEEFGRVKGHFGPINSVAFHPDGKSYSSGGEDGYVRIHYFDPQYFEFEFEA
Chain of UniProt Q9NRW4 (Q9NRW4 whole entry, looked up): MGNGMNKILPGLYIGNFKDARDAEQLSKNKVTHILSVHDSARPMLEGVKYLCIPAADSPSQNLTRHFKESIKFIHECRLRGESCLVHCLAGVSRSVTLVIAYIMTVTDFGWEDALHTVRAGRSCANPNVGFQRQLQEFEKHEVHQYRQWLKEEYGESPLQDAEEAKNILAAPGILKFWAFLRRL
Chain of UniProt O75071 (O75071 whole entry, looked up): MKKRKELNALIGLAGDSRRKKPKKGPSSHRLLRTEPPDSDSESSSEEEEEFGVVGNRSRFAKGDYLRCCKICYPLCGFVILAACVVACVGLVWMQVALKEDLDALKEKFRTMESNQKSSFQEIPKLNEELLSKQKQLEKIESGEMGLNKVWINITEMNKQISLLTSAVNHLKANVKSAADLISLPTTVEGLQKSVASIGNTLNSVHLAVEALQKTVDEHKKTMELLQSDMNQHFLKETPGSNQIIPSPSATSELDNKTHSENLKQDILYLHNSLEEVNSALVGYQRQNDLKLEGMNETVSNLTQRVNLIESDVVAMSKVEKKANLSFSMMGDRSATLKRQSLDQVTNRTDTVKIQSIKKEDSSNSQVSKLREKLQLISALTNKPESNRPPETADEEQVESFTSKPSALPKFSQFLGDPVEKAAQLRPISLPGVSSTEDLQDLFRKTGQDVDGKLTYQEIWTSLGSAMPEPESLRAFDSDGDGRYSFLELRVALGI

For EPB41, A0A2R8Y6D0, the log2 fold change in experiment [1] is -0.052; in experiment [2], 0.028; in experiment [3], -0.071; in experiment [4] it was 0.048; in experiment [5], 0.11.
With EIF2B5 (UniProt Q13144), the log2 fold change was -0.03 in experiment [1]; 0.007 in experiment [2]; 0.019 in experiment [3]; 0.023 in experiment [4]; 0.017 in experiment [5].
In the case of ERAL1 (UniProt O75616), the log2 fold change in experiment [1] was -0.048; in experiment [2] it was 0.033; in experiment [3] it was 0.007; in experiment [4] it was 0.009; in experiment [5], 0.075.
With FDFT1 (UniProt P37268), the log2 fold change in experiment [1] is -0.045; in experiment [2] it was 0.268 (active); in experiment [3] it was 0; in experiment [4], 0.107; in experiment [5], -0.047.
Consider FYCO1 isoform 4 (UniProt Q9BQS8), for which the log2 fold change is 0.01 in experiment [1]; 0.037 in experiment [2]; 0.03 in experiment [3]; 0.023 in experiment [4]; -0.1 in experiment [5].
Turning to EFCAB14 (UniProt O75071), the log2 fold change in experiment [1] was 0.099; in experiment [2], -0.074; in experiment [3], 0.088; in experiment [4] it was -0.014; in experiment [5], 0.013.
For FASTKD2 (UniProt Q9NYY8), the log2 fold change in experiment [1] is -0.013; in experiment [2], 0.044; in experiment [3], 0.018; in experiment [4], 0.017; in experiment [5] it was 0.002.
The corresponding values for GFPT1 (UniProt Q06210) are -0.021, -0.001, 0.021, 0.019 and 0.058.
The corresponding values for FKBP8 isoform 2 (UniProt Q14318) are -0.061, 0.012, -0.023, -0.084 and 0.043.
Take FLAD1 (UniProt Q8NFF5): the log2 fold change in experiment [1] is 0.006; in experiment [2], 0.032; in experiment [3], 0.011; in experiment [4] it was 0.017; in experiment [5], 0.022.
In the case of GALNT2 (UniProt Q10471), the log2 fold change in experiment [1] was 0.018; in experiment [2], -0.009; in experiment [3], 0.021; in experiment [4] it was 0.004; in experiment [5] it was -0.021.
GEMIN4 (UniProt P57678): the log2 fold change is -0.036 in experiment [1]; -0.015 in experiment [2]; -0.014 in experiment [3]; 0.04 in experiment [4]; 0.041 in experiment [5].
Take GCDH (UniProt Q92947): the log2 fold change was 0.034 in experiment [1]; -0.032 in experiment [2]; -0.022 in experiment [3]; -0.008 in experiment [4]; -0.004 in experiment [5].
Take GBF1 (UniProt Q92538): the log2 fold change was -0.044 in experiment [1]; 0 in experiment [2]; 0.005 in experiment [3]; 0.016 in experiment [4]; 0.011 in experiment [5].
The corresponding values for GIGYF2 (UniProt Q6Y7W6) are 0.047, -0.054, 0.011, -0.076 and 0.033.
The corresponding values for DTL (UniProt Q9NZJ0) are 0.033, 0.038, 0.089, -0.032 and -0.01.
Turning to ECI2 (UniProt O75521), the log2 fold change in experiment [1] was 0.019; in experiment [2] it was -0.005; in experiment [3], 0.014; in experiment [4] it was -0.009; in experiment [5] it was -0.045.
Consider EIF3I (UniProt Q13347), for which the log2 fold change in experiment [1] is -0.038; in experiment [2], 0.022; in experiment [3] it was 0.01; in experiment [4] it was 0.019; in experiment [5] it was 0.033.
For the target DST (UniProt Q03001), the log2 fold change in experiment [1] is -0.002; in experiment [2], 0.042; in experiment [3] it was 0.111; in experiment [4], -0.061; in experiment [5], -0.077.
As for EPHX2 (UniProt P34913), the log2 fold change is 0.021 in experiment [1]; 0.006 in experiment [2]; 0 in experiment [3]; 0.119 in experiment [4]; -0.012 in experiment [5].
Take FADS3 (UniProt Q9Y5Q0): the log2 fold change in experiment [1] is 0.021; in experiment [2], 0.018; in experiment [3], -0.227; in experiment [4], -0.06; in experiment [5] it was -0.115.
With DUSP22 isoform 2 (UniProt Q9NRW4), the log2 fold change was 0.05 in experiment [1]; -0.068 in experiment [2]; 0.038 in experiment [3]; 0.099 in experiment [4]; -0.028 in experiment [5].
Consider FECH isoform 2 (UniProt P22830), for which the log2 fold change in experiment [1] is 0.06; in experiment [2], -0.101; in experiment [3], -0.126; in experiment [4], -0.229; in experiment [5] it was -0.092.
Take DYNC1I2 isoform 2 (UniProt Q13409): the log2 fold change in experiment [1] was -0.011; in experiment [2], 0.253; in experiment [3] it was -0.005; in experiment [4], 0.082; in experiment [5], 0.155.
As for DUS2 (UniProt Q9NX74), the log2 fold change in experiment [1] was 0.037; in experiment [2] it was 0.018; in experiment [3], -0.018; in experiment [4], 0.055; in experiment [5] it was 0.116.
As to EWSR1 (UniProt H7BY36), the log2 fold change in experiment [1] was -0.079; in experiment [2], -0.06; in experiment [3], 0.091; in experiment [4] it was -0.058; in experiment [5] it was 0.061.
